Consider 38 compounds from PubChem BioAssay AID624305 (National Center for Advancing Translational Sciences (NCATS), 2012).

Inconclusive results are not listed. Where a call stands in place of a potency, no number is given. Values without a mark were called inactive. Calls of active or inactive are those of the source. The call rests on the fitted dose curve; in most records, active means well fitted activation curve with a large enough effect; inconclusive means small, poorly fitted or top-dose-only effect; inactive means no such curve, though single readings can be large or run the other way.
Potency means the concentration at half of the fitted maximal effect.

This experiment is described as follows: qHTS assay for re-activators of p53 using a Luc reporter: Hit Validation. Further: nearly all actives have a fitted effect of over 75% in size. The following applies: p53-responsive luciferase reporter cells, luminescence, H1299 line expressing heat-sensitive Ala138Val p53; series mostly up to 46.1 µM. In a few lines: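 Hit confirmation with a 1:5 dilution series, at 37 deg C for 24 hrs, in H1299 cells co-expressing temperature-sensitive p53-A138V and p53-responsive luciferase. Nocodazole served as control; luminescence read after 10 min with detection reagent.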
Consider `COc1ccc(C(=O)O/N=C(\N)c2ccccc2)c(OC)c1`, for which the Potency was 0.366 µM (active).
The same measure, in the same setting: the same measure for `C/C(=N\NC(=O)c1cccc(Br)c1)c1ccccn1`: 9.2 µM (active); for `C=CCOc1c(Br)cc(CNCCCN2CCOCC2)cc1OC`: “inactive”.
As for `O=C(Oc1c(Cl)cc(Cl)c2cccnc12)c1cccc([N+](=O)[O-])c1`, the Potency result is “inactive”.
With `Cc1cc(C)cc(OCC(=O)NNC(=O)c2ccccn2)c1`, the Potency result is “inactive”.
Still for that read-out and setting: the same measure for `Cc1ccc2cc(C#N)c(NCc3ccco3)nc2c1`: “inactive”.
`COc1cccc(C(=O)c2sc(NC(C)C)nc2N)c1`: the activation was 25.6% [at 9.22 µM].
`Cc1cc(C)cc(NC(=O)CSc2nnc(-c3ccccc3C)o2)c1`: the Potency result is “inactive”.
Still for that read-out and setting: the same measure for `O=C1CCCC(O)=C1N=Nc1ccc2c(c1)OCO2`: 23.1 µM (active); for `COc1ccccc1NC(CC(=O)c1ccccc1)C(=O)OCC(=O)c1ccc(C)cc1` (stereo not drawn): 0.206 µM (active).
On to `Cc1nn2cc(-c3ccc(-c4ccccc4)cc3)nc2s1`, for which the Potency is 0.184 µM (active).
Consider `Cc1ccc(S(=O)(=O)NCC(=O)N2CCc3ccccc3C2)cc1`, for which the Potency entry was “inactive”.
The same measure, in the same setting: next, `Oc1ccc(N=Cc2c(O)ccc3ccccc23)cc1`: “inactive”; `CC(C)C(=O)NC(c1cccs1)c1cc([N+](=O)[O-])c2cccnc2c1O` (stereo not drawn): “inactive”.
Same read-out and setting: next, `Cc1cs/c(=N/C(=S)Nc2ccccc2)n1C`: 1.84 µM (active); `Cc1ccc2cc3c(N)c(C(=O)N4CCOCC4)sc3nc2c1`: 1.03 µM (active).
Same read-out and setting: the same measure for `O=C(/C=C/c1cccs1)Nc1ccc(Br)cn1`: 1.84 µM (active).
Regarding `Clc1ccc(OCc2nc(-c3ccncc3)no2)c(Cl)c1`, the Potency was 8.2 µM (active).
Still for that read-out and setting: the same measure for `O=C(c1cccs1)c1coc2ccc(O)cc12`: 16.4 µM (active); for `O=c1c2ccccc2oc2ccc(-c3ccc4cc[nH]c4c3)cc12`: 0.411 µM (active); for `O=C(COC(=O)c1cc2ccccc2oc1=O)Nc1cccc(S(=O)(=O)N2CCCCCC2)c1`: “inactive”.
Still for that read-out and setting: the same measure for `CCCCn1c(/C=N/Nc2nc3ccccc3[nH]2)nc2ccccc21`: 23.1 µM (active); for `COc1ccc(-c2cc(=O)c3ccccc3s2)cc1`: 4.11 µM (active); for `O=C(COC(=O)CNC(=O)c1ccc([N+](=O)[O-])o1)Nc1ncc(C(F)(F)F)cc1Cl`: “inactive”.
For the compound `COc1ccc(C2SCCN2C(=S)Nc2ccc(Cl)cc2)cc1` (stereo not drawn), the Potency result was “inactive”.
In the case of `COc1cc(NC(=O)C(C)C)ccc1NC(=O)c1ccco1`, the Potency was 7.31 µM (active).
As to `Nc1c(C(=O)c2ccc(Cl)cc2)oc2ccccc12`, the Potency entry was “inactive”.
Regarding `O=C(CCc1nc(-c2ccccc2F)no1)NC1CCCCCC1`, the Potency result is “inactive”.
With `COc1ccccc1Oc1c(C)oc2c(CN(C)C)c(O)ccc2c1=O`, the Potency result is “inactive”.
With `COc1ccc(CCNC(=O)/C=C/c2ccc(S(=O)(=O)N3CCOCC3)cc2)cc1`, the Potency result is “inactive”.
With `COc1ccc(CC(=O)Nc2ccc(C(=O)Nc3ccccc3C(=O)O)cc2)cc1OC`, the Potency result was “inactive”.
The same measure, in the same setting: next, `CN(C)c1ccc(C(=O)Nc2nc3c(s2)CCCC3)cc1`: 0.082 µM (active); `CN1CCN(C(=O)CCCN2C(=O)/C(=C/c3ccc(Cl)cc3)SC2=S)CC1`: 9.2 µM (active).
As for `Cc1cc(F)ccc1NC(=O)Nc1ccc2c(c1)OCO2`, the Potency result is “inactive”.
Take `COC(=O)CSc1nc2cc3c(cc2cc1C#N)OCO3`: the Potency entry is “inactive”.
For the compound `CN(C)c1ccc(N=Cc2nc(-c3ccccc3)oc2OC(=O)c2cccc(Cl)c2)cc1`, the Potency was 2.06 µM (active).
On the same count and under the same terms, next, `Clc1ccc(-c2nnc(SCc3ccon3)o2)c(Cl)c1`: 0.366 µM (active); `CCN(CC)C(=O)CNC(=S)N(CCCN1CCOCC1)Cc1cccs1`: “inactive”.
